A short description of assay [1]: antimalarial activity against Dd2 strain (AID 2302;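 active = growth inhibition above 50% at the single 2 µM test dose, taken to imply half-maximal potency below 2 µM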;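 also: 0% = DMSO untreated growth and 100% = chloroquine plus artemisinin killed control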). Conditions: P. falciparum Dd2 in RBCs, LDH growth readout, 72 h; at 2 µM; active compounds read high.
The nature of assay [2]: human hepatoma cell viability loss – ATP luminescence, cytotoxicity control for P. falciparum antimalarial project, primary screen (AID 2303;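 active = inhibition above 50%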;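 also: 0% = DMSO wells and 100% = digitonin-killed cells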). The settings on record: HepG2 viability, 24-48 h, at 10 µM, active compounds read high.
Assay [3] addresses L-lactate dehydrogenase (Plasmodium falciparum (isolate CDC / Honduras)) (UniProt Q27743). Kind of assay: PfLDH activity inhibition – cell lysate, 3D7 strain, counter-screen for P. falciparum growth inhibition project (AID 2304).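 Also: 0% = vehicle and 100% = reference inhibitor.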 The settings on record: P. falciparum 3D7 crude extract, LDH APAD/NBT absorbance; at 2 µM; active compounds read high.
Assay [4] is described as follows: inhibition of 3D7 malaria parasite growth – strain 3D7 (AID 2306).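 Also: 0% = DMSO wells and 100% = chloroquine plus artemisinin control wells.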 Conditions: P. falciparum 3D7 erythrocytic growth, LDH absorbance, 72 h; at 2 µM; active compounds read high.
Assay [5] deals with Calcium-dependent protein kinase 1 (Plasmodium falciparum (isolate 3D7)) (UniProt P62344). As to the kind of experiment: PfCDPK1 kinase inhibitors, biochemical, TCAMS library (AID 1159585; cut-off not given, nearly all actives have IC50 up to about 0.98 µM;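 also: inhibitors leave more ATP so luminescence rises with inhibition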). The settings on record: recombinant PfCDPK1, Kinase-Glo ATP depletion luminescence.
Calcium-dependent protein kinase 1 (Plasmodium falciparum (isolate 3D7)), sequence (P62344 whole entry, looked up): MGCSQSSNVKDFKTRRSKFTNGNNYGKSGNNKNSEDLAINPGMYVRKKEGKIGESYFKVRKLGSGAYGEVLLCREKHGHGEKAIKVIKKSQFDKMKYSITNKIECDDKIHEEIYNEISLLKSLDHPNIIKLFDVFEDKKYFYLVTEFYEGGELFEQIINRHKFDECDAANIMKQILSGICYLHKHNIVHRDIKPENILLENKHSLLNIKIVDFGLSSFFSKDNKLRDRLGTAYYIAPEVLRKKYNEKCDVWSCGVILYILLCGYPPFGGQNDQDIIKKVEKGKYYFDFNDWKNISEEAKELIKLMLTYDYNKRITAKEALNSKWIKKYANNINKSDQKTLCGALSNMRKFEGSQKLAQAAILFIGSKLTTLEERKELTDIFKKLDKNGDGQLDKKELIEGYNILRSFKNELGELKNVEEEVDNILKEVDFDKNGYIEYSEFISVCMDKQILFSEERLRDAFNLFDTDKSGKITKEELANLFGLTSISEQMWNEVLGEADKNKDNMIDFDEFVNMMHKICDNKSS
Assay [6] has as its target Plasmodium falciparum protein kinase 6 (PK6, PF3D7_1337100) (UniProt Q8IDW1). Kind of assay: PfPK6 kinase inhibitors, biochemical, TCAMS library (AID 1159586). Conditions: recombinant PfPK6, Kinase-Glo ATP depletion luminescence.
The target in assay [7] is Protein kinase 7 (PK7), Plasmodium falciparum 3D7 (PF3D7_0213400) (UniProt Q7YTF7). Kind of assay: inhibition of Plasmodium PK7 catalytic activity – biochemical, TCAMS antimalarial set, Kinase-Glo luminescence (AID 1159587). Conditions: recombinant PfPK7, Kinase-Glo ATP depletion luminescence. For orientation: Kinase-Glo reads ATP consumption through a luciferase reaction.
Protein kinase 7 (PK7), Plasmodium falciparum 3D7 (PF3D7_0213400), sequence (Q7YTF7 1-343): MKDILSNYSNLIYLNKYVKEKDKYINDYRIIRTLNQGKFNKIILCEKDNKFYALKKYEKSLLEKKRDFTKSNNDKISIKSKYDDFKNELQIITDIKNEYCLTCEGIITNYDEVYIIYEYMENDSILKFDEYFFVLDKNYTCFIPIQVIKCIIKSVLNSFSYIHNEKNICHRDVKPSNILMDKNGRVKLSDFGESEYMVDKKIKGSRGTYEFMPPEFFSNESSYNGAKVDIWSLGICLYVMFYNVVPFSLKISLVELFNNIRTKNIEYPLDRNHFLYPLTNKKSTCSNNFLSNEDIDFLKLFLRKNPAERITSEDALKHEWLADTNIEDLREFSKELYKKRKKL

The target in assay [8] is Calcium-dependent protein kinase 4 (Plasmodium falciparum (isolate 3D7)) (UniProt Q8IBS5). Kind of assay: PfCDPK4 kinase inhibitors, biochemical, TCAMS library (AID 1159588; cut-off not given, nearly all actives have IC50 up to about 0.91 µM). Conditions: recombinant PfCDPK4, Kinase-Glo ATP depletion luminescence.
Calcium-dependent protein kinase 4 (Plasmodium falciparum (isolate 3D7)), sequence (Q8IBS5 whole entry, looked up): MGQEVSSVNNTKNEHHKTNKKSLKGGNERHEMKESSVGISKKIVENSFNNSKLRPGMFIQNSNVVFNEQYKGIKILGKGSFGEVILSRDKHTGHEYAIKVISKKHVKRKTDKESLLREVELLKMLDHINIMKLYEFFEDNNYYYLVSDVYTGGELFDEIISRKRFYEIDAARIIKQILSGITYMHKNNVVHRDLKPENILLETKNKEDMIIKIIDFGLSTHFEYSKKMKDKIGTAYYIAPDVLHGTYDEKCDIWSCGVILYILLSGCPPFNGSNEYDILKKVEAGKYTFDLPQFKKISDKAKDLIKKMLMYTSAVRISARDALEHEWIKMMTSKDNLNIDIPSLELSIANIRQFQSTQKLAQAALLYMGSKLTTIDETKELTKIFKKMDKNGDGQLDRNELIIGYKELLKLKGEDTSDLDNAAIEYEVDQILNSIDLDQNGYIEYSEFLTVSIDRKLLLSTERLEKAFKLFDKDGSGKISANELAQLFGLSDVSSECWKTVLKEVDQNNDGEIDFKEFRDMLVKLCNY

Each structure is given as a SMILES string. A number with no mark means an inactive call. For some of these results: Potency and affinity values are given separately. Activity calls are given as the source filed them. Unless noted, no rule for the calls is given here.

Plasmodium falciparum protein kinase 6 (PK6, PF3D7_1337100), sequence (Q8IDW1 1-305): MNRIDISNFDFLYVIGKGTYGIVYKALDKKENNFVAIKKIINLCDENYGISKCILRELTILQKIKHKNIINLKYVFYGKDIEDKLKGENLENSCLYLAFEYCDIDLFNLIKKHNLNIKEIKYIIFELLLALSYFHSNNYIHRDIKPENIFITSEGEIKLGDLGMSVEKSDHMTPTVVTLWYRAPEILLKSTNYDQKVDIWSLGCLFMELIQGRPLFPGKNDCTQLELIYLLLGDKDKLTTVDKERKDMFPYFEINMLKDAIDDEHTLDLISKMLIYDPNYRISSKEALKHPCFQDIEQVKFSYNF
L-lactate dehydrogenase (Plasmodium falciparum (isolate CDC / Honduras)), sequence (Q27743 whole entry, looked up): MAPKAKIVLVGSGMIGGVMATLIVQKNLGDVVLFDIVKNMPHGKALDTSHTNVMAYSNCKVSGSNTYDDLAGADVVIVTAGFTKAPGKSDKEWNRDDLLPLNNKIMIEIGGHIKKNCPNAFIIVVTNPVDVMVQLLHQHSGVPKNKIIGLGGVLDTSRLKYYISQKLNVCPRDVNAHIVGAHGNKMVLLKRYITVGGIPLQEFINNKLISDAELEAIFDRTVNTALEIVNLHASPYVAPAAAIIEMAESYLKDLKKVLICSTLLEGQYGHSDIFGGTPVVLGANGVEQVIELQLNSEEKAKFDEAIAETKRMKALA

The inhibition is the relative decrease from the control value, in per cent. In the case of `COc1cccc2cc(C(=O)N[C@@H](CC(C)C)C(=O)N[C@H](/C=N/N3CCCC3=O)Cc3ccccc3)oc12`, the growth inhibition was 80% (active) in assay [1] and 96% (active) in assay [4]. Also, the inhibition in assay [2] and in assay [3] was 5% in each case. For the same compound, the outcome in assay [5], in assay [6], in assay [7] and in assay [8] was inactive.
Turning to `CCNc1cc(C(=O)N[C@@H](Cc2ccccc2)[C@H](O)CNC23CCC(CC2)C3)cc(N2CCCCS2(=O)=O)c1`, the growth inhibition was 99% (active) in assay [1] and 97% (active) in assay [4]. The inhibition in assay [2] was 22%; in assay [3], -2%. Besides, the result in assay [5], in assay [6], in assay [7] and in assay [8] was inactive.
Consider `O=C(O)C[C@H](NC(=O)[C@@H]1CCCN1C(=O)c1cccc(-c2ccc(Cl)c(Cl)c2)c1)C(=O)O`, for which the growth inhibition is 0% in assay [1] and 84% (active) in assay [4]. For the same compound, the figures for the inhibition in assay [2] and in assay [3] were -1% and 0%, respectively. Also, the result in assay [5], in assay [6], in assay [7] and in assay [8] was inactive.
For the compound `C[C@@H]1CN(c2cnn(Cc3cccc(NC(=O)Nc4cccc(C(F)(F)F)c4)c3)c(=O)c2Cl)C[C@H](C)N1`, the growth inhibition in assay [1] is 74% (active); in assay [4], 96% (active). The inhibition was 19% in assay [2] and -4% in assay [3]. The outcome in assay [5], in assay [6], in assay [7] and in assay [8] was inactive.
For `CN(C)CCCNc1ncnc2c1[nH]c1ccc(Cl)cc12`, the growth inhibition was 3% in assay [1] and 99% (active) in assay [4]. In addition, the inhibition in assay [2] and in assay [3] was 2% each time. Further, the outcome in assay [5], in assay [6], in assay [7] and in assay [8] was inactive.
In the case of `Cc1[nH]c2ccc(-c3ccc(N(C)C)cc3)cc2c(=O)c1Cl`, the growth inhibition was 96% (active) in assay [1] and 97% (active) in assay [4]. The inhibition was -1% in assay [2] and 5% in assay [3]. Also, the outcome in assay [5], in assay [6], in assay [7] and in assay [8] was inactive.
`NCc1ccc(CNCc2cccc(-c3ccc(-c4nc5ccc(C(F)(F)F)cc5[nH]4)cc3)c2)cc1`: the growth inhibition in assay [1] was 90% (active); in assay [4] it was 98% (active). In addition, the inhibition is 13% in assay [2] and -7% in assay [3]. Moreover, the outcome in assay [5], in assay [6], in assay [7] and in assay [8] was inactive.
Regarding `O=C(NCC1CCN(Cc2cccc(C(F)(F)F)c2)C1)c1cc(-c2cccc(Cl)c2)cs1` (stereo not given), the results for the growth inhibition in assay [1] and in assay [4] were 14% and 93% (active), respectively. Also, the inhibition was 15% in assay [2] and -5% in assay [3]. Besides, the result in assay [5], in assay [6], in assay [7] and in assay [8] was inactive.
For the compound `COc1cncc(/C=C/c2cncc(C(=O)NCCc3ccc(Cl)cc3Cl)c2)c1`, the figures for the growth inhibition in assay [1] and in assay [4] were 49% and 99% (active), respectively. Also, the figures for the inhibition in assay [2] and in assay [3] were -3% and -9%, respectively. Besides, the result in assay [5], in assay [6], in assay [7] and in assay [8] was inactive.
As for `Cc1ccc(F)c(OCC2CCN(c3ncc(C(=O)NC4CC4)cc3Cl)CC2)c1`, the growth inhibition in assay [1] is 95% (active); in assay [4], 96% (active). For the same compound, the inhibition was 9% in assay [2] and -3% in assay [3]. Further, the result in assay [5], in assay [6], in assay [7] and in assay [8] was inactive.
Turning to `CC1(C)N=C(N)N=C(N)N1OCCCCCCOc1ccc(Cl)c2ccccc12`, the growth inhibition was 94% (active) in assay [1] and 91% (active) in assay [4]. The inhibition is 62% (active) in assay [2] and 1% in assay [3]. For the same compound, the outcome in assay [5], in assay [6], in assay [7] and in assay [8] was inactive.
Take `CC(C)CNCc1ccc(-c2cccc(CNC3CCN(Cc4ccccc4)CC3)c2)cc1`: the growth inhibition in assay [1] is 100% (active); in assay [4], 101% (active). Moreover, the inhibition in assay [2] was 34%; in assay [3] it was -9%. For the same compound, the result in assay [5], in assay [6], in assay [7] and in assay [8] was inactive.
`CC(C)CN1C(=O)c2ccccc2C(C(=O)Nc2cccc(C#N)c2)C1c1cccs1` (stereo not given): the growth inhibition in assay [1] was 100% (active); in assay [4] it was 101% (active). For the same compound, the inhibition in assay [2] was 11%; in assay [3], -4%. In addition, the outcome in assay [5], in assay [6], in assay [7] and in assay [8] was inactive.
As for `O=C(NCC1CCN(CC2CCCCC2)C1)c1cc(-c2cccc(C(F)(F)F)c2)cs1` (stereo not given), the growth inhibition was 21% in assay [1] and 96% (active) in assay [4]. Besides, the inhibition in assay [2] was 47%; in assay [3], -3%. The result in assay [5], in assay [6], in assay [7] and in assay [8] was inactive.
Turning to `O=[N+]([O-])c1cccc(CNC2CCN(Cc3ccc4ccccc4c3)CC2)c1`, the growth inhibition is 22% in assay [1] and 100% (active) in assay [4]. Also, the inhibition in assay [2] was 12%; in assay [3], -3%. Moreover, the outcome in assay [5], in assay [6], in assay [7] and in assay [8] was inactive.
For `Oc1cccc(Nc2ccnc3cc(-c4ccccn4)ccc23)c1`, the growth inhibition is 98% (active) in assay [1] and 96% (active) in assay [4]. Moreover, the inhibition was 24% in assay [2] and -3% in assay [3]. In addition, the outcome in assay [5], in assay [6], in assay [7] and in assay [8] was inactive.
`Cc1cccc2[nH]c(-c3cccc(-c4cccc(NC(=O)Nc5ccc(Cl)cc5)c4)c3)nc12`: the growth inhibition in assay [1] was 94% (active); in assay [4] it was 100% (active). Further, the inhibition in assay [2] is 23%; in assay [3] it was -2%. The outcome in assay [5], in assay [6], in assay [7] and in assay [8] was inactive.
Regarding `CCCNCc1ccc(-c2ccc(CN(CCOC)C(=O)c3ccc([N+](=O)[O-])c(C)c3)cc2)nc1`, the growth inhibition was 23% in assay [1] and 97% (active) in assay [4]. The figures for the inhibition in assay [2] and in assay [3] were 2% and 1%, respectively. The outcome in assay [5], in assay [6], in assay [7] and in assay [8] was inactive.
Regarding `Cc1ccc(CON2C(N)=NC(N)=NC23CCCCC3)c2ccccc12`, the results for the growth inhibition in assay [1] and in assay [4] were 56% (active) and 98% (active), respectively. For the same compound, the values for the inhibition in assay [2] and in assay [3] were 57% (active) and -8%, respectively. The outcome in assay [5], in assay [6], in assay [7] and in assay [8] was inactive.
Turning to `O=c1cc(NCCC(CNCc2cc3ccccc3o2)NCc2cc(Br)cc(Br)c2)[nH]c2ccccc12` (stereo not given), the results for the growth inhibition in assay [1] and in assay [4] were 94% (active) and 100% (active), respectively. For the same compound, the inhibition in assay [2] was 6%; in assay [3], 2%. Also, the result in assay [5], in assay [6], in assay [7] and in assay [8] was inactive.

Values taken from PubChem BioAssay.
